High-throughput results as filed in PubChem BioAssay.
Rango release inh: prevents RanGTP from dissociating the Rango-importin beta complex | AID 540253 | O95149+P62826 | Potency, µM (top dose mostly 46.1 µM), without a hit: at the highest dose activity change, negative = inhibition | 0.071% of 340,000 active | Biochemical FRET Rango-importin beta, RanGTP-induced dissociation; further: potency means the concentration at half of the fitted maximal effect; % of control where 0% means no effect; nearly all actives have a fitted effect of over 45% in size
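FRET read at 45 min, room temperature: inhibitors block the CFP/YFP signal rise when RanGTP (0.6 uM Ran, 2 mM GTP, 0.2 uM RCC1) frees Rango (0.1 uM) from importin beta (0.25 uM). Pre-read after 5 min compound exposure flags interference.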
MmCpn inh: inhibitors of Methanococcus maripaludis chaperonin TRiC (MmCpn) | purified Mm-Cpn ATPase, ADP Transcreener TR-FRET | Potency, µM (series often up to 76.9 µM), without a hit: top-dose activity, negative = inhibition, hits mostly inhibitors | 0.031% of 330,000 active | AID 504842; active means well fitted inhibition curve with a large enough effect; inconclusive means small, poorly fitted or top-dose-only effect; further: potency means the concentration at half of the fitted maximal effect; on the % scale 0 is the no-effect control and ±100 the full control effect; nearly all actives have a fitted effect of over 80% in size
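Purified archaeal Mm-CPN (25nM final) preincubated 10 min at 37degC with compound, then 10uM ATP for 30 min at 37degC; ADP measured by HTRF Transcreener TR-FRET; buffer 30 mM TRIS pH 7.4, 100mM KCl, 5mM MgCl2, 1mM DTT.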
Rango complex inh: prevents formation of the Rango-importin beta complex; Rango CFP/YFP FRET sensor + importin beta, 45 min; Potency, µM (highest dose often 92.2 µM), for the others: top-dose inhibition of complex formation; 0.031% of 340,000 active; AID 540263; Q14974;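 further: potency means the concentration at half of the fitted maximal effect; 0% = DMSO wells and 100% = buffer wells lacking importin beta; nearly all actives have a fitted effect of over 15% in size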
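FRET biosensor Rango (snurportin 1 IBB between N-terminal EYFP and C-terminal Cerulean), 50 nM in PBS/1 mM DTT/0.02% Tween-20/0.1% BSA, preincubated 5 min RT with compound; 0.125 microM importin beta added, 45 min RT, CFP/YFP FRET ratio read.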
DRD3 agonist: agonists of human D3 dopamine receptor. D3R DiscoveRx beta-arrestin cells, luminescence, 90 min. max activation, %. 0.58% of 410,000 active; in the data active means max activation above about 30%; further: 0% is about no effect
Target sequence (P35462 whole entry, looked up): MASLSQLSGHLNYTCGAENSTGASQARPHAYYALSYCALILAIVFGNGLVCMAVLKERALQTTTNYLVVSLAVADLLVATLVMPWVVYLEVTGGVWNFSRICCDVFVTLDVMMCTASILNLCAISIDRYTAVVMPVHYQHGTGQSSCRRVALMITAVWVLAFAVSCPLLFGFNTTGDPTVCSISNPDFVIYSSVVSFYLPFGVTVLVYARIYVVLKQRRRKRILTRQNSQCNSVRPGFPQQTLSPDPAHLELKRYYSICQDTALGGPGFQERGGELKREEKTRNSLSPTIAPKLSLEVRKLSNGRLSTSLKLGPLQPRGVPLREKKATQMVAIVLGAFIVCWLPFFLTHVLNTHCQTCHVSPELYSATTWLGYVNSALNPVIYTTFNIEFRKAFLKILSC
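Agonist-mode cell screen: cells plated at 1500/well and incubated overnight at 37 °C, then exposed to library compounds for 90 min at 37 °C. Detection reagent was added for 30–60 min at room temperature, and luminescence was read.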
D3 antag: D3 dopamine receptor (human) antagonism; AID 652054; P35462; 2.5% of 360,000 active; D3R cells, DiscoveRx beta-arrestin luminescence, antagonist mode; stronger effect = lower value; max response, negative = inhibition, %; in the data active means max response below about -50%; inconclusive means no clear call, values can overlap the other calls; further: on the % scale 0 is the no-effect control and ±100 the full control effect
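Cells plated overnight at 1500 cells/well, then exposed to library compounds with dopamine controls for 90 minutes at 37 degrees C. DiscoveRx reagent added for 30–60 minutes at room temperature; luminescence read, quantitative HTS format.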
PTAP TSG101 blk: blocks PTAP/TSG101 interaction to inhibit HIV-1 budding; Fluorescence polarization, FITC-PTAP peptide / Tsg101 binding; Q99816; 340,000 tested, under 10 active; Potency, µM (highest dose often 115 µM), inactives show at the top dose activity change, negative = inhibition, actives largely listed as inhibitors; active means well fitted inhibition curve with a large enough effect in the main read-out, with a control signal flat, not every such curve was filed as active; inconclusive means small, poorly fitted or top-dose-only effect, or effect the other way, or a change in a side signal; inactive means no such curve, though single readings can be large or run the other way; further: potency means the concentration at half of the fitted maximal effect; % of control where 0% means no effect
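Fluorescence polarization binding of Tsg101 binding domain (10 uM final) to FITC-labeled PTAP peptide (50 nM final) in HEPES pH 7.5 buffer with NaCl, Tween 20, EDTA, TCEP. Compounds added before peptide; binding 20 min at RT.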
Starred values were filed as active, the others as inactive; ! = a repeat was not active. A selection: hits, their analogues and other compounds. The true share with any hit is near 2.9%. Unless noted, the call rests on the fitted dose curve.

Results for CC1(C)COC2(OC1)C(=O)N(CN1CCOCC1)c1ccccc12 ?
Rango release inh: 12%; MmCpn inh: 2%; Rango complex inh: 2%; DRD3 agonist: 2; D3 antag: 4; PTAP TSG101 blk: -2%

Results for c1ccc(CN2CCN(C3CCCSc4ccccc43)CC2)cc1 (stereo not given) ?
Rango release inh: 14%; Rango complex inh: 2%; DRD3 agonist: -48; D3 antag: -85*; PTAP TSG101 blk: -1%

How did CCCCCCCOC(=O)c1ccc(OC(=O)c2cccnc2)cc1 do in these assays?
Rango release inh: -6%; MmCpn inh: 0%; Rango complex inh: -1%; DRD3 agonist: -17; D3 antag: -21; PTAP TSG101 blk: -1%

How did CCN(CC)S(=O)(=O)c1nnc(NC(=O)c2ccc(C(C)C)cc2)s1 do in these assays?
DRD3 agonist: -10

What do the screens show for `O=C(NNC1=Nc2ccccc2SC1)c1cccc([N+](=O)[O-])c1`?
Rango release inh: -3%; MmCpn inh: 2%; Rango complex inh: 1%; DRD3 agonist: -12; D3 antag: -61*; PTAP TSG101 blk: -3%

What do the screens show for `CCCOc1ccc(C(=O)Nc2ccc3oc(-c4ccncc4)nc3c2)cc1`?
DRD3 agonist: 0

Results for CN(C)CCOC(c1ccc(Cl)cc1)c1ccccn1 (stereo not given) ?
Rango release inh: -8%; MmCpn inh: 0%; Rango complex inh: -2%; DRD3 agonist: 41*!; D3 antag: -2; PTAP TSG101 blk: -2%

How did CNC(=S)NNC(=O)COc1cccc(C)c1C do in these assays?
Rango release inh: 5%; MmCpn inh: 0%; Rango complex inh: 2%; DRD3 agonist: -5; D3 antag: -62*; PTAP TSG101 blk: -2%

Results for O=[N+]([O-])c1ccc(/C=N/Nc2nc(NCc3ccccc3)nc(N3CCOCC3)n2)cc1 ?
Rango release inh: -12%; MmCpn inh: -3%; Rango complex inh: 3%; DRD3 agonist: 0; D3 antag: 9; PTAP TSG101 blk: -2%

Results for CC(C)(C)c1ccccc1OCC(O)CN1CCN(c2ccccn2)CC1 (stereo not given) ?
Rango release inh: 1%; MmCpn inh: -4%; Rango complex inh: -1%; DRD3 agonist: 1; D3 antag: inconclusive; PTAP TSG101 blk: -5%

How did CC1CCN(S(=O)(=O)c2ccc3c(c2)C(Cl)(Cl)C(=O)N3)CC1 do in these assays?
DRD3 agonist: -6; D3 antag: -70*

Results for CN(C)CCCSc1nc2ccccc2s1 ?
Rango release inh: 0%; MmCpn inh: inconclusive; Rango complex inh: 0%; DRD3 agonist: -25; D3 antag: -82*; PTAP TSG101 blk: -3%

Results for OC(COc1cccc2ccccc12)CN1CCN(c2ccccc2Cl)CC1 (stereo not given) ?
Rango release inh: 2%; MmCpn inh: 1%; Rango complex inh: 4%; DRD3 agonist: 27; D3 antag: -81*; PTAP TSG101 blk: -3%

Results for COc1ccc(-c2nc(NC(=O)c3c(C)noc3C)sc2C)cc1 ?
Rango release inh: 29%; MmCpn inh: -2%; Rango complex inh: -1%; DRD3 agonist: 10; D3 antag: 10; PTAP TSG101 blk: 0%

Results for Cc1cccc2cc(COC(=O)c3ccccc3)c(=O)[nH]c12 ?
Rango release inh: 11%; MmCpn inh: 3%; Rango complex inh: -3%; DRD3 agonist: -10; D3 antag: -51*; PTAP TSG101 blk: 0%

What do the screens show for `Cn1c2ccccc2c2cnn(CC(=O)NCCCN3CCN(c4ccccc4F)CC3)c(=O)c21`?
Rango release inh: 8%; MmCpn inh: 1%; Rango complex inh: 1%; DRD3 agonist: 11; D3 antag: -90*; PTAP TSG101 blk: -7%

How did CCc1ccc(NS(=O)(=O)c2ccc3[nH]cc(C(=O)NCCCOC(C)C)c(=O)c3c2)cc1 do in these assays?
DRD3 agonist: 7

Results for O=C(O)CCSc1nc2ccccc2s1 ?
Rango release inh: -6%; MmCpn inh: -1%; Rango complex inh: 0%; DRD3 agonist: 4; D3 antag: -72*

What do the screens show for `COc1ccc(CN2CCCC(C(=O)N3CCc4ccccc4C3)C2)cc1OC` (stereo not given)?
Rango release inh: 1%; MmCpn inh: 2%; Rango complex inh: 7%; DRD3 agonist: -19; D3 antag: -61*; PTAP TSG101 blk: -2%

Results for CCOc1cc(C(=O)NN=C2CCCC2)cc(OCC)c1OCC ?
Rango release inh: 2%; MmCpn inh: -1%; Rango complex inh: 5%; DRD3 agonist: -12; D3 antag: -51*; PTAP TSG101 blk: 0%

How did Nc1nc(Cl)cc(NCCc2ccc(O)cc2)n1 do in these assays?
Rango release inh: 2%; MmCpn inh: -2%; Rango complex inh: -3%; DRD3 agonist: -25; D3 antag: 2; PTAP TSG101 blk: -2%

Results for CCOC(=O)c1sc2nc(CSc3ccccc3)nc(N3CCCN(C)CC3)c2c1C ?
Rango release inh: 15%; MmCpn inh: 1%; Rango complex inh: -1%; DRD3 agonist: -4; D3 antag: -62*; PTAP TSG101 blk: -2%

How did CCOC(=O)c1cc2c(=O)n3ccccc3nc2n(CC2CCCO2)c1=NC(=O)c1cccc(C(F)(F)F)c1 (stereo not given) do in these assays?
DRD3 agonist: 3

How did CC(C)(C)c1ccc(C(=O)N2CCC2(C)C(=O)Nc2cccc3ccccc23)cc1 (stereo not given) do in these assays?
DRD3 agonist: 3; D3 antag: 0

Results for COc1ccc(CN2C3CCCC2CC(NC(=O)/C=C/c2ccccc2)C3)cc1 (stereo not given) ?
Rango release inh: -7%; MmCpn inh: 1%; Rango complex inh: 4%; DRD3 agonist: -21; D3 antag: -111*; PTAP TSG101 blk: -7%

How did O=C(NCC1CCCN(Cc2cccc(OCCO)c2)C1)c1ccc(F)cc1 (stereo not given) do in these assays?
Rango release inh: -17%; MmCpn inh: 1%; Rango complex inh: 2%; DRD3 agonist: -2; D3 antag: 11; PTAP TSG101 blk: -3%
